Screens from PubChem BioAssay.
Compounds with a hit are over-represented: about 1.7% of the library has one in this group of screens.
GLP1R inv ag = qHTS of GLP-1 Receptor Inverse Agonists (Inhibition Mode) | Potency, µM (top dose mostly 38.3 µM), inactives show top-dose activity change, negative = inhibition, usual class: inhibitors | AID 624417, 2012 | Glucagon-like peptide 1 receptor (Homo sapiens), P43220 | HEK293 GLP-1R CRE-luciferase, luminescence, 24 h; GLP-1R form is constitutively active | 1.6% of 410,000 active; further: potency means the concentration at half of the fitted maximal effect; on the % scale 0 is the no-effect control and ±100 the full control effect; nearly all actives have a fitted effect of over 55% in size
Target sequence (P43220 whole entry, looked up): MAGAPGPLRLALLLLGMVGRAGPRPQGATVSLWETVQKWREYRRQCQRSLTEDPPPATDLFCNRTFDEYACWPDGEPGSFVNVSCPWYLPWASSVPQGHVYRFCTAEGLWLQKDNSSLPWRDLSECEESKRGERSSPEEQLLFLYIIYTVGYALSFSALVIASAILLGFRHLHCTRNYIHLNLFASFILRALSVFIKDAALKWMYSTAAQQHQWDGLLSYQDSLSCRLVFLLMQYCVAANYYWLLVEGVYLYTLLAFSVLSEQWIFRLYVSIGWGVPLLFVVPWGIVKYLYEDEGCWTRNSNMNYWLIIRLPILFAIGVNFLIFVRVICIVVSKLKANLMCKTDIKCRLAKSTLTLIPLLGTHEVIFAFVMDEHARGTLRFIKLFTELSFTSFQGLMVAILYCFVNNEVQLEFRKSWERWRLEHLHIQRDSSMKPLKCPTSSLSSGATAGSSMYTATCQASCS
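Using stably transfected HEK293 (constitutively active GLP-1R, cAMP-luciferase reporter), compounds were incubated 24 hr and luciferase measured by luminescence.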
PTHR1 agonist = qHTS for PTHR1 Agonists: Primary Screen | Parathyroid hormone/parathyroid hormone-related peptide receptor (Homo sapiens), Q03431 | HEK293 GP2 PTHR1 cells, GloSensor cAMP luminescence, 1 h | Potency, µM (top dose mostly 115 µM), for inactives: at the highest dose activation, actives largely listed as activators | 0.075% of 410,000 active | AID 743266, 2014; further: potency means the concentration at half of the fitted maximal effect; nearly all actives have a fitted effect of over 55% in size
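HEK-293-derived GP2 cells expressing PTHR1 and a GloSensor cAMP reporter, 3,000/well, plated overnight, given luciferin plus IBMX (each 0.5 mM as added) for 1 h at 37 °C, then compound for 1 h at 37 °C. Luminescence was read after 15 min at room temperature.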
GLP1R ag = qHTS of GLP-1 Receptor Agonists. Glucagon-like peptide 1 receptor (Homo sapiens), P43220. HEK293 GLP-1R CRE-luciferase, luminescence, 4-6 h; cells express a hypersensitive GLP-1R form. Potency, µM (top dose mostly 45.6 µM), for the others: at the top dose activation, most hits filed as activators. 0.007% of 380,000 active. AID 624172, 2012; further: potency means the concentration at half of the fitted maximal effect; % of control where 0% means no effect
LDHA inh = qHTS assay for inhibitors of human lactate dehydrogenase. 0.15% of 480,000 active. purified LDHA, NADH/diaphorase-resazurin fluorescence; hits give low values. activity change, % (values are at about 110 or 230 µM). L-lactate dehydrogenase A chain (Homo sapiens), P00338; in the data active means activity change below about -30%; inconclusive means mostly about -25% to -30%;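 further: plate controls were DMSO wells for no effect and wells without enzyme for full effect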
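Enzyme activity of human lactate dehydrogenase 5 (2 nM; 0.06 mM NADH, 0.2 mM pyruvate, 5 min, RT) is measured via a resazurin/diaphorase fluorescence readout of residual NADH.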
IDH1 R132H inh = qHTS for Inhibitors of mutant isocitrate dehydrogenase 1 (IDH1): qHTS; Potency, µM (titrated, usually from 76.6 µM), without a hit: top-dose activity change, negative = inhibition, actives largely listed as inhibitors; 0.093% of 390,000 active; AID 602179, 2012; Isocitrate dehydrogenase [NADP] cytoplasmic (Homo sapiens), O75874; IDH1-R132H enzyme, NADPH consumption, diaphorase/resazurin fluorescence; further: potency means the concentration at half of the fitted maximal effect; on the % scale 0 is the no-effect control and ±100 the full control effect; nearly all actives have a fitted effect of over 65% in size
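IDH1-R132H (0.5 ug/mL dispensed) in pH 7.5 Tris buffer was preincubated 30 min with compound, then given a substrate mix of 0.016 mM NADPH and 2 mM alpha-KG for 80 min at room temperature; remaining NADPH was read by diaphorase/resazurin fluorescence.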
GLP1R cytotox = qHTS of GLP-1 Receptor Inverse Agonists: Cytotox Screen; HEK293 cAMP-luciferase reporter cells, luminescence, 24 h; Potency, µM (top dose mostly 38.3 µM), for the others: at the highest dose activity change, negative = inhibition, actives largely listed as inhibitors; 0.13% of 410,000 active;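 further: loss of luciferase light is scored as toxicity; potency means the concentration at half of the fitted maximal effect; on the % scale 0 is the no-effect control and ±100 the full control effect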
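Luminescence readout: signal drop marks cytotoxicity. Plated cells grew 12 h at 37 °C, 5% CO2, received 23 nL compound for 24 h, then got luciferase reagent, read after 12 min at RT.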
IDH1 autofl = qHTS for Inhibitors of mutant isocitrate dehydrogenase 1 (IDH1): Cherrypicks Autofluorescence Interference | shares compounds with IDH1 R132H inh | Resorufin detection reagent fluorescence interference, cell-free | 750 tested, under 10 active | inhibition of signal, % at 51.2 µM;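 further: 0% = wells with normal resorufin and full inhibition = wells lacking resorufin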
IDH1 WT = qHTS for Inhibitors of mutant isocitrate dehydrogenase 1 (IDH1): Cherrypicks in WT IDH1; AID 623995, 2012; Potency, µM (top dose mostly 115 µM), for inactives: top-dose activity change, negative = inhibition, most hits filed as inhibitors; 9% of 750 active; shares compounds with IDH1 R132H inh; WT IDH1 enzyme, NADPH diaphorase/resazurin fluorescence;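 further: potency means the concentration at half of the fitted maximal effect; 0% = full WT IDH1 enzyme control and full inhibition = no enzyme wells; nearly all actives have a fitted effect of over 55% in size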
IDH1 R132H conf = qHTS for Inhibitors of mutant isocitrate dehydrogenase 1 (IDH1): Confirmation of Cherrypicks; IDH1 R132H enzyme, NADPH diaphorase/resazurin fluorescence; AID 624002, 2012; Potency, µM (highest dose often 76.6 µM), inactives show top-dose activity change, negative = inhibition, usual class: inhibitors; 83% of 750 active; shares compounds with IDH1 R132H inh; further: potency means the concentration at half of the fitted maximal effect; nearly all actives have a fitted effect of over 50% in size
* marks the source's active call; other numbers are inactive results; i = inactive; ? = inconclusive; . = no result shown; [ ] = dose if it differs, or a comment. Unless noted, the call rests on the fitted dose curve; in most records, active means well fitted curve in the direction sought with a large enough effect; inconclusive means small, poorly fitted or top-dose-only effect, or another doubt; inactive means no such curve, though single readings can be large; an effect the other way counts as inactive or inconclusive.

SMILES	GLP1R inv ag	PTHR1 agonist	GLP1R ag	LDHA inh	IDH1 R132H inh	GLP1R cytotox	IDH1 autofl	IDH1 WT	IDH1 R132H conf
O=C(NCCNC(=O)c1cc2ccccc2[nH]1)C(=O)NCc1ccccc1	.	.	.	-10	.	.	.	.	.
CC(C)(C)OC(=O)N(CCc1ccccc1)Cc1cccc(OCc2cccc(NC(=O)C3CCC3)c2)c1	?	-18%	-2%	-1	1%[38.3 µM]	7%	.	.	.
Cc1ccc(/C=C/C(=O)c2ccc([N+](=O)[O-])o2)cc1	12%	-12%	10%	7	35µM*	-18%	-10	?	8.9µM*
O=C(CN1CCC(Cc2ccccc2)CC1)c1c[nH]c2ccccc12	.	.	.	0	.	.	.	.	.
COc1ccc(NC(=O)c2c[nH]n3c(=O)cc(C4CCN(C(=O)OC(C)(C)C)CC4)nc23)cc1Cl	19%	-24%	13%	-16	41µM*	-9%	-5	32µM*	20µM*
COc1ccc(-n2c(-c3ccc(Cl)cc3Cl)n[nH]c2=S)c(OC)c1	?	i	9%	-4	46µM*	-10%	-8	2%	-8%
Cc1ccc(-n2c(=S)sc3c(=O)n(-c4ccc(F)cc4)c(SCC(=O)O)nc32)cc1C	-26%	i	0%	-10	?	-3%	-22	0%	13µM*
O=S(=O)(Nc1nc2ccccc2nc1Nc1ccc(F)c(Cl)c1)c1cccs1	.	.	.	-14	.	.	.	.	.
CCCCN(CC)CCNC(=O)c1cc2c(=O)n(CC)c3ccccc3c2s1	?	-7%	7%	-5	20%	3%	.	.	.
COc1ccc(N(C(=O)c2snc(C(N)=O)c2N)C(C(=O)NC2CCCCC2)c2ccc(C)o2)cc1 (stereo unspecified)	?	-4%	14%	-9	?	-7%	2	2%	?
CC(C)Cc1ccc(-c2cnc(CCC(=O)Nc3nccs3)o2)cc1	.	.	.	1	.	.	.	.	.
Cc1ccccc1N=C1c2cc([N+](=O)[O-])ccc2-c2ncccc21	3%	i	1%	13	?	-5%	-2	0%	22µM*
COC(=O)c1c(NC(=O)c2cccs2)sc2c1CCC(C)C2 (stereo unspecified)	24%	0%[57.5 µM]	8%	-8	3%	2%	.	.	.
COc1cc(NC(=O)CSc2ncnc3nc[nH]c23)cc(OC)c1OC	.	.	.	1	.	.	.	.	.
Cc1cc(C)c2oc(=O)cc(CN3CCN(CCc4ccncc4)CC3)c2c1	.	.	.	-1	.	.	.	.	.
Cc1cc(C)cc(N(C(=O)Cc2cccs2)C(C(=O)NC2CCCC2)c2ccc(C)o2)c1 (stereo unspecified)	2%	i	2%	-1	7.4µM*	-15%	-8	10%	4µM*
NC(=S)NN=C1CCCCCCCCCC1	?	-4%	-3%	-6	0%	?	.	.	.
Cc1cn2c3c(=O)[nH]c(=O)n(C)c3nc2n1CCNc1cccc(Cl)c1	.	.	.	7	.	.	.	.	.
Cc1cc(NC(=O)CCC(=O)N(c2ccc(F)cc2)C(C(=O)NC2CCCC2)c2ccccc2)no1 (stereo unspecified)	-3%	i	8%	-3	?	-11%	2	5%	40µM*
COc1ccc(CN(CCC(c2ccc(F)cc2)C2CCOC(C)(C)C2)C(=O)c2ccco2)cc1 (stereo unspecified)	?	-14%	0%	0	?	?	-9	9%	?
O=C(COC(=O)c1ccc(F)c([N+](=O)[O-])c1)NC(=O)NCc1ccccc1	?	i	-63%	-7	46µM*	?	-8	-14%	28µM*
COc1ccc2[nH]c(C)c(CCNC(=O)c3cc4cccc(OC)c4oc3=O)c2c1	.	.	.	3	.	.	.	.	.
Cc1cccc(C)c1OCCN1CCCC1	-8%	-34%	-7%	-10	0%	-26%	.	.	.
Cc1ccc(C2c3c(-c4ccccc4O)n[nH]c3C(=O)N2Cc2ccncc2)cc1 (stereo unspecified)	0%	-10%	0%	-7	?	-41%	2	4%	35µM*
CCOC(=O)C1=C(c2ccccc2)NC(SCC)=C(C#N)C1c1cccnc1 (stereo unspecified)	?	-17%	3%	2	?	-19%	-1	0%	16µM*
O=C(Nc1cccc(Cl)c1)Nc1nnc([C@@H]2C[C@H](O)[C@@H](CO)O2)s1	?	-34%	-3%	-15	.	-11%	.	.	.
c1ccc(COc2ccc(OCCCN3CCCCC3)cc2)cc1	?	i	1%	-23	-1%	-8%	.	.	.
N#Cc1c(NC(=O)CSc2ccccn2)sc2c1CCCCC2	.	.	.	10	.	.	.	.	.
